# From article PMC7862700, “An all-to-all approach to the identification of sequence-specific readers for epigenetic DNA modifications on cytosine”
# Experiments:
# Assay in all cases: DAPPL (digital affinity profiling via proximity ligation, sequencing); 10 mM Tris-HCl pH 7.5, 50 mM NaCl, 1 mM DTT, 4% glycerol, room temperature, 30 min; GST-TFs on glutathione beads, 16-mer random dsDNA library, 0.1% formaldehyde crosslink after washing; high values mean tight binding
# FLI1 = biological target: T1, FLI1 (Homo sapiens, UniProt Q01543 1-452); conditions: protein: recombinant; tags: N-terminal GST; dsDNA, one strand shown
# T1 sequence: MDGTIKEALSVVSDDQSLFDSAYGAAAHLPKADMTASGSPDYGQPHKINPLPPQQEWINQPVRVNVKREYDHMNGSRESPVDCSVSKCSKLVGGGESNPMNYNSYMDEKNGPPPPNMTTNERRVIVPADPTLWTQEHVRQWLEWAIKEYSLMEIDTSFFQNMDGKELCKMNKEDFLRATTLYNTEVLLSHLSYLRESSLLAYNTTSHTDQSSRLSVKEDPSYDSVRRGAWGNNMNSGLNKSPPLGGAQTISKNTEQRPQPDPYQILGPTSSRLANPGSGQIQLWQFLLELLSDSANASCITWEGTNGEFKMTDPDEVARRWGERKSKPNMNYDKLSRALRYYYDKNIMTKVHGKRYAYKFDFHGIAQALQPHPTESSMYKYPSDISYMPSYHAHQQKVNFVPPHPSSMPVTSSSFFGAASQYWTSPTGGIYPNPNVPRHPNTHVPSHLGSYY
# Outline: (§1)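 Human transcription factors fused to GST were expressed in yeast, captured on glutathione beads, given DNA barcodes and pooled with a GST-only negative control. Pools were incubated with 200 nmole of a 16-mer random double-stranded DNA library in Tris/NaCl/DTT/glycerol buffer at room temperature for 30 min. They were then washed, crosslinked with 0.1% formaldehyde, proximity-ligated (BsaI/T4 ligase, 1 h, 37 °C), PCR-amplified and sequenced on an Illumina NextSeq500. Binding signal is each 6-mer's read frequency for a factor divided by its frequency for the GST control.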
# ELK1 = biological target: T2, ELK1 (Homo sapiens, UniProt P19419 1-428); conditions: protein: recombinant; tags: N-terminal GST; dsDNA, one strand shown
# T2 sequence: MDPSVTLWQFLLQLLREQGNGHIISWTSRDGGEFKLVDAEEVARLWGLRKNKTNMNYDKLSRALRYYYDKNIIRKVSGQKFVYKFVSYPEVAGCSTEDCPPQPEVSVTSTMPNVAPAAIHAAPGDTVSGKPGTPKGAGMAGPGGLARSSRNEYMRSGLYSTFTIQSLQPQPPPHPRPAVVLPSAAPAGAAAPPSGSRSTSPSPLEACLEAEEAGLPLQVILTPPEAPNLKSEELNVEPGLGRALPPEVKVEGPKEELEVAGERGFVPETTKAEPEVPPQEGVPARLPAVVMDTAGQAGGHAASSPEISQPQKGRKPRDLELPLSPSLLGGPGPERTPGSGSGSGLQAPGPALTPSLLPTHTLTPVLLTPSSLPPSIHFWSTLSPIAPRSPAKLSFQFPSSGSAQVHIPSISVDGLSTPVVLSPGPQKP
# Outline: as §1
# GABPA = biological target: T3, GABPA (Homo sapiens, UniProt Q06546 1-454); conditions: protein: recombinant; tags: N-terminal GST; dsDNA, one strand shown
# T3 sequence: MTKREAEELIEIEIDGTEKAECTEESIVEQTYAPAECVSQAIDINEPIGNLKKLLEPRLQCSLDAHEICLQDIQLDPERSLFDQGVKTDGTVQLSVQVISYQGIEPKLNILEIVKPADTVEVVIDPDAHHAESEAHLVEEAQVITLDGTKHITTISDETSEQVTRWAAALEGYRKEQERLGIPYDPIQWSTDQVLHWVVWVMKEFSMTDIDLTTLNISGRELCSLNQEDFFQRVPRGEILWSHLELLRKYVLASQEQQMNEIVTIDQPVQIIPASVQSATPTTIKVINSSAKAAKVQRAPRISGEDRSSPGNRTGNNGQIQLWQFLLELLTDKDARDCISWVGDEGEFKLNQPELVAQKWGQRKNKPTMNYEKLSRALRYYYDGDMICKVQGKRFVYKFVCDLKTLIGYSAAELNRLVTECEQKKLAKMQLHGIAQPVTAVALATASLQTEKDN
# Outline: as §1
# ERG = biological target: T4, ERG (Homo sapiens, UniProt P11308 1-479); conditions: protein: recombinant; tags: N-terminal GST; dsDNA, one strand shown
# T4 sequence: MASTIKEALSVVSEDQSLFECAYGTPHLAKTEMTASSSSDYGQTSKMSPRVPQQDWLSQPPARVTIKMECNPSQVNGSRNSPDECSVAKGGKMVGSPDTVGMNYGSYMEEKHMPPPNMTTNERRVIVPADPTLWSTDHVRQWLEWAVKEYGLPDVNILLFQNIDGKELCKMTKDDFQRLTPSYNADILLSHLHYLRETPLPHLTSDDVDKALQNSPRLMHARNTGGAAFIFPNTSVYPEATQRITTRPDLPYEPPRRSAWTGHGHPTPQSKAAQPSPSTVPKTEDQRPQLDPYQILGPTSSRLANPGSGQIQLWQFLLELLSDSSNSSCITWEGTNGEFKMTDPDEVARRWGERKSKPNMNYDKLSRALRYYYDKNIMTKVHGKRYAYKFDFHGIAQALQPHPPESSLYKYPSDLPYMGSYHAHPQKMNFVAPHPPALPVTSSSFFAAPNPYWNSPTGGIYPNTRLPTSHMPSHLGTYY
# Outline: as §1
# ELF1 = ELF1 (Homo sapiens, UniProt P32519 1-619); conditions: protein: recombinant; tags: N-terminal GST; dsDNA, one strand shown
# Outline: as §1
# EHF = biological target: T5, EHF (Homo sapiens, UniProt Q9NZC4 1-300); conditions: protein: recombinant; tags: N-terminal GST; dsDNA, one strand shown
# T5 sequence: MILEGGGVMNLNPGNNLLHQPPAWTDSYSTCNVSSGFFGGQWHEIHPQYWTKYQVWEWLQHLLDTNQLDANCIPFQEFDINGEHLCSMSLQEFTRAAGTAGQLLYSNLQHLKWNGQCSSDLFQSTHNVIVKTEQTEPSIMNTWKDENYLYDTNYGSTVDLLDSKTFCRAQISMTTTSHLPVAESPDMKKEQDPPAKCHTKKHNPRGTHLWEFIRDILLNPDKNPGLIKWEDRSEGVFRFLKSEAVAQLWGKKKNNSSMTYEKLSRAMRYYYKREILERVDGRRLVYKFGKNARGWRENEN
# Outline: as §1
# SPI1 = SPI1 (Homo sapiens, UniProt P17947 1-270); conditions: protein: recombinant; tags: N-terminal GST; dsDNA, one strand shown
# Outline: as §1
# SPIB = SPIB (Homo sapiens, UniProt Q01892 1-262); conditions: protein: recombinant; tags: N-terminal GST; dsDNA, one strand shown
# Outline: as §1
# ELK3 = biological target: T6, ELK3 (Homo sapiens, UniProt P41970 1-407); conditions: protein: recombinant; tags: N-terminal GST; dsDNA, one strand shown
# T6 sequence: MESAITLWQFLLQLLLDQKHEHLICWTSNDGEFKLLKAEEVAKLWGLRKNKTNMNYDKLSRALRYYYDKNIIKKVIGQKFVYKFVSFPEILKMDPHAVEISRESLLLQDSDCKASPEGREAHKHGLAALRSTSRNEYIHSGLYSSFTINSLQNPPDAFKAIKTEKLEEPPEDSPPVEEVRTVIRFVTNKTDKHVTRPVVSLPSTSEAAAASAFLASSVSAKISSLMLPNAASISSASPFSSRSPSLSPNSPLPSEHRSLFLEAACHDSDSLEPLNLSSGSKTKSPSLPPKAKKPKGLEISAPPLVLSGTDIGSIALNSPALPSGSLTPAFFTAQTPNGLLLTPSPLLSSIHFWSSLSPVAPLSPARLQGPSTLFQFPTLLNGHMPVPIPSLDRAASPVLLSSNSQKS
# Outline: as §1
# FEV = biological target: T7, FEV (Homo sapiens, UniProt Q99581 1-238); conditions: protein: recombinant; tags: N-terminal GST; dsDNA, one strand shown
# T7 sequence: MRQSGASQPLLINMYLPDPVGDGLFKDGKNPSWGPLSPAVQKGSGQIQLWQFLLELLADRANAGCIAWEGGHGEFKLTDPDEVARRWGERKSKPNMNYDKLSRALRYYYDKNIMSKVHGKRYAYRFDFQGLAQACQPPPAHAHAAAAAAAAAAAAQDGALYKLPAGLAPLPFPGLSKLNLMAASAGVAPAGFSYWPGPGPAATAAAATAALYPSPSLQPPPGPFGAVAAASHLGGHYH
# Outline: as §1
# ETV5 = ETV5 (Homo sapiens, UniProt P41161 1-510); conditions: protein: recombinant; tags: N-terminal GST; dsDNA, one strand shown
# Outline: as §1
# HSF1 = HSF1 (Homo sapiens, UniProt Q00613 1-529); conditions: protein: recombinant; tags: N-terminal GST; chain copies: 3; dsDNA, one strand shown
# Outline: as §1
# SPIC = biological target: T8, SPIC (Homo sapiens, UniProt Q8N5J4 1-248); conditions: protein: recombinant; tags: N-terminal GST; dsDNA, one strand shown
# T8 sequence: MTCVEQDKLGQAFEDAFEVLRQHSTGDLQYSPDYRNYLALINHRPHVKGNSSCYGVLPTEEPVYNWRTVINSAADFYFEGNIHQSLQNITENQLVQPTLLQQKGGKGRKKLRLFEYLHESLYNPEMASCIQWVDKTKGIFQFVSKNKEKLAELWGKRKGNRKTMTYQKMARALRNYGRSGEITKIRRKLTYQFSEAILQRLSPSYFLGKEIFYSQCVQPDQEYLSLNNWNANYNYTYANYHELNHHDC
# Outline: as §1
# ELF4 = ELF4 (Homo sapiens, UniProt Q99607 1-663); conditions: protein: recombinant; tags: N-terminal GST; dsDNA, one strand shown
# Outline: as §1
# ELK4 = biological target: T9, ELK4 (Homo sapiens, UniProt P28324-2 1-405); conditions: protein: recombinant; tags: N-terminal GST; dsDNA, one strand shown
# T9 sequence: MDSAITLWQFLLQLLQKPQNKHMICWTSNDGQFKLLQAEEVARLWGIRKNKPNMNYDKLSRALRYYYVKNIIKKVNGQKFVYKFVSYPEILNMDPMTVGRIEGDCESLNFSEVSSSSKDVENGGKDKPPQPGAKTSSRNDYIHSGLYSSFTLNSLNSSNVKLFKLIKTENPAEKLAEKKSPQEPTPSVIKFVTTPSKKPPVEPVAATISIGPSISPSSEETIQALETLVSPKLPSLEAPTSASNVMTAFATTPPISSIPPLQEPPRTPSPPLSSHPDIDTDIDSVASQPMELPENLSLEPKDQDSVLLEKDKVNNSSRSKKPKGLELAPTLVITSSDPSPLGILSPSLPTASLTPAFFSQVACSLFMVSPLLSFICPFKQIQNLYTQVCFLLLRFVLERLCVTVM
# Outline: as §1
# ETV2 = biological target: T10, ETV2 (Homo sapiens, UniProt O00321 1-342); conditions: protein: recombinant; tags: N-terminal GST; dsDNA, one strand shown
# T10 sequence: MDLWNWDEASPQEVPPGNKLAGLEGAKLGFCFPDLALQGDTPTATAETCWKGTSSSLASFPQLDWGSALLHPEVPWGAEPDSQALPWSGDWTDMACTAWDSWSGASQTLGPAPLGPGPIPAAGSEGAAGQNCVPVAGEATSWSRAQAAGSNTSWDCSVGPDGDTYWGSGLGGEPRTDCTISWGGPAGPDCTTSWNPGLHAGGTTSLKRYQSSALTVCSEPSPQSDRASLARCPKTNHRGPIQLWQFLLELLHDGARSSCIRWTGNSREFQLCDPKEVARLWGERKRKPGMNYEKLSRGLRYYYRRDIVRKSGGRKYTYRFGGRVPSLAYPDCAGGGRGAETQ
# Outline: as §1
# ELF3 = biological target: T11, ELF3 (Homo sapiens, UniProt P78545 1-371); conditions: protein: recombinant; tags: N-terminal GST; dsDNA, one strand shown
# T11 sequence: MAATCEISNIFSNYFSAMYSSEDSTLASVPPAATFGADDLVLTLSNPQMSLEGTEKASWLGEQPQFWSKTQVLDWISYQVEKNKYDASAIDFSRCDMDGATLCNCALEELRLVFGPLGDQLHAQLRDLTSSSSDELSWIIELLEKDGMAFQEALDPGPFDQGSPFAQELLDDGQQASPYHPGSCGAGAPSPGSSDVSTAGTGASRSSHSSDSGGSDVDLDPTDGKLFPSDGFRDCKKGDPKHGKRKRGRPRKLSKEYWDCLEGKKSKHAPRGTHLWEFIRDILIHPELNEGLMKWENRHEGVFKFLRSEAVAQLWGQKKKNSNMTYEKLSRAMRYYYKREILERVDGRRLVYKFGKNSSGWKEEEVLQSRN
# Outline: as §1
# CRX = CRX (Homo sapiens, UniProt O43186 1-299); conditions: protein: recombinant; tags: N-terminal GST; dsDNA, one strand shown
# Outline: as §1
# ETV1 = ETV1 (Homo sapiens, UniProt P50549 1-477); conditions: protein: recombinant; tags: N-terminal GST; dsDNA, one strand shown
# Outline: as §1
# Chain of ELF4 (Q99607 whole entry): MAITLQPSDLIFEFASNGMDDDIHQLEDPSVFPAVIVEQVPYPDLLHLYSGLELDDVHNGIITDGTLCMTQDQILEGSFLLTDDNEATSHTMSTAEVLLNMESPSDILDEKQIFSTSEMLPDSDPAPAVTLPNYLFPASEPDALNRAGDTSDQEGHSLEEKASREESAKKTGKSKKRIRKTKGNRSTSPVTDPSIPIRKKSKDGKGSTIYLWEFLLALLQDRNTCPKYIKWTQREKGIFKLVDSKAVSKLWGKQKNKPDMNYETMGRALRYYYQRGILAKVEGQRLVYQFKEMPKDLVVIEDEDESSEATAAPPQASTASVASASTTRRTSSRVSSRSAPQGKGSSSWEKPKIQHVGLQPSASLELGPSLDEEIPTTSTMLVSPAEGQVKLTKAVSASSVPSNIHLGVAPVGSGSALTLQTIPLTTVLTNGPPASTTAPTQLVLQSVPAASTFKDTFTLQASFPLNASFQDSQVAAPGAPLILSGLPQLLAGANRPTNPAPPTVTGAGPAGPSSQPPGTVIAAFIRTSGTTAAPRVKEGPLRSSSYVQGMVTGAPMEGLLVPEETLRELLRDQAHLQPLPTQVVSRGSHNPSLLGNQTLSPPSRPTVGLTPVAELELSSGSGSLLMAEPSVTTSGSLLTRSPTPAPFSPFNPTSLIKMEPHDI
# Chain of ELF1 (P32519 whole entry): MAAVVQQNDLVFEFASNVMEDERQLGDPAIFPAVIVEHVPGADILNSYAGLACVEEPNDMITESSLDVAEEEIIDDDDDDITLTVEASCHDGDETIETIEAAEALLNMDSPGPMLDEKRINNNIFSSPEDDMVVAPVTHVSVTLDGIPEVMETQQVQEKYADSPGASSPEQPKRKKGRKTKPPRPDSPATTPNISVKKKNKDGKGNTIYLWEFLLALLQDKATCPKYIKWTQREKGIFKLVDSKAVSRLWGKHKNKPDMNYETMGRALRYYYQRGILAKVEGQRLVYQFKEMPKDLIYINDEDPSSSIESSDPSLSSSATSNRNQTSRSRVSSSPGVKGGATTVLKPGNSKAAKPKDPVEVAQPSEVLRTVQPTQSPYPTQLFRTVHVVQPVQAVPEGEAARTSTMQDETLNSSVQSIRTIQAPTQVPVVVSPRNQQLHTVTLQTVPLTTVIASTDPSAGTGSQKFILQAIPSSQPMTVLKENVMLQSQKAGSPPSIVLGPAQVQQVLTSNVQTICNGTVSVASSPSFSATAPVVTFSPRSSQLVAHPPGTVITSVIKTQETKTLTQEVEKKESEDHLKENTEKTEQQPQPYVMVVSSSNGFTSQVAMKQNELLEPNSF
# Chain of SPIB (Q01892 whole entry): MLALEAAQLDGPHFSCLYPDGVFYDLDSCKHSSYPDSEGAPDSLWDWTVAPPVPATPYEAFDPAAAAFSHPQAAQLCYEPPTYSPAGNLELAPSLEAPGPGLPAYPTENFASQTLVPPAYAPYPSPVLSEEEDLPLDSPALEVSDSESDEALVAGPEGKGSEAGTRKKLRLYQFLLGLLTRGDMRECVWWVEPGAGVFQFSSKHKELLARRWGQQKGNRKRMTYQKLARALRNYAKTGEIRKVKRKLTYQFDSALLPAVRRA
# Chain of CRX (O43186 whole entry): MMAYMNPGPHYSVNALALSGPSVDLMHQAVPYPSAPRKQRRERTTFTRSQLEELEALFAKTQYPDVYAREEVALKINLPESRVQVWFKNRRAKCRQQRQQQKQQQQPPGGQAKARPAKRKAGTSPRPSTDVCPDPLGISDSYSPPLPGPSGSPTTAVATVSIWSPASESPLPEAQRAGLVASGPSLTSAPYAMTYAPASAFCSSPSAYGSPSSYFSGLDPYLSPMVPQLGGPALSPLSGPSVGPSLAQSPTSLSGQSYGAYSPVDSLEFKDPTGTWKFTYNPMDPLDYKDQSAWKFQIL
# Chain of ETV5 (P41161 whole entry): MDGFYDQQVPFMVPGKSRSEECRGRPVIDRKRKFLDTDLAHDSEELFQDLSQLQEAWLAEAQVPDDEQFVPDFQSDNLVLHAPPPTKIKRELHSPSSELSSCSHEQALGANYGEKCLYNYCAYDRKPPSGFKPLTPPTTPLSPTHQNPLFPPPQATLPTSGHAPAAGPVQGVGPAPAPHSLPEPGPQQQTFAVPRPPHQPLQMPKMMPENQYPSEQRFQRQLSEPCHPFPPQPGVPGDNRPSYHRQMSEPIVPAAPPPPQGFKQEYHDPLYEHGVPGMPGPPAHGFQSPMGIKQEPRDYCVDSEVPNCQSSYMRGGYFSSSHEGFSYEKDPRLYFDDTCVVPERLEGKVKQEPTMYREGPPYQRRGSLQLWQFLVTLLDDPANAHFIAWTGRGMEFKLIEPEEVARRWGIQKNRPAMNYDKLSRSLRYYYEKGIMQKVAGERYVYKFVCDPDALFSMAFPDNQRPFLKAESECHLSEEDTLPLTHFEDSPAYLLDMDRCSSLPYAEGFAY
# Chain of HSF1 (Q00613 whole entry): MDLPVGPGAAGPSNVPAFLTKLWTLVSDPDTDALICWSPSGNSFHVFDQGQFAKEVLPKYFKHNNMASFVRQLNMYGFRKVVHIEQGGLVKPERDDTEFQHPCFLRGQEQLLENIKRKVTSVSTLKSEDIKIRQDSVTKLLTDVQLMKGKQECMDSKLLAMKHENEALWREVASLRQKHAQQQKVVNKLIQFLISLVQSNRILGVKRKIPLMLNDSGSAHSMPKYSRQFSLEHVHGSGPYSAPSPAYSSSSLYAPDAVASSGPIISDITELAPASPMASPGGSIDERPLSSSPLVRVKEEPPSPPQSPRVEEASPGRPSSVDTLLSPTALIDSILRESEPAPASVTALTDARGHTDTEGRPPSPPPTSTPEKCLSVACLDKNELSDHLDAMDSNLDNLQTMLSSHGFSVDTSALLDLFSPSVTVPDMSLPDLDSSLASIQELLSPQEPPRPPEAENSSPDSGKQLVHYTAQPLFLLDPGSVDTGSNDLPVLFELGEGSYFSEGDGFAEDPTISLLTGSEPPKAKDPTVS
# Chain of ETV1 (P50549 whole entry): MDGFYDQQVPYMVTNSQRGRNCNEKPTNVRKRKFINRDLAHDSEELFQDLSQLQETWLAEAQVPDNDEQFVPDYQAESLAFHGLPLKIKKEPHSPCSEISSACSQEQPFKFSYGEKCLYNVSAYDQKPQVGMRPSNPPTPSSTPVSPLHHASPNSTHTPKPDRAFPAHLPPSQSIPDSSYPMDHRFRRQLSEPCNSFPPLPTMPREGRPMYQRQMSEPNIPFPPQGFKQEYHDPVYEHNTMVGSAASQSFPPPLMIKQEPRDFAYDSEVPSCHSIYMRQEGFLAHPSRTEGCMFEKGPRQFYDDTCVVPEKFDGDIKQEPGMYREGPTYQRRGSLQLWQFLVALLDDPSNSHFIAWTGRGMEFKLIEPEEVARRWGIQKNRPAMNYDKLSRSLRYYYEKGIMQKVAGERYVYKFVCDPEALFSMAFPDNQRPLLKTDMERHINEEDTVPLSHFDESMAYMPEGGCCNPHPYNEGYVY
sequence,measurement,setting,value
CGATTT,binding signal,FLI1,"1.23 fold enrichment (6-mer frequency, TF over GST control)"
same,binding signal,ELK1,"1.08 fold enrichment (6-mer frequency, TF over GST control)"
same,binding signal,GABPA,"1.08 fold enrichment (6-mer frequency, TF over GST control)"
same,binding signal,ERG,"1.17 fold enrichment (6-mer frequency, TF over GST control)"
same,binding signal,ELF1,"1.09 fold enrichment (6-mer frequency, TF over GST control)"
same,binding signal,EHF,"1.26 fold enrichment (6-mer frequency, TF over GST control)"
same,binding signal,SPI1,"1.09 fold enrichment (6-mer frequency, TF over GST control)"
same,binding signal,SPIB,"1.1 fold enrichment (6-mer frequency, TF over GST control)"
same,binding signal,ELK3,"1.04 fold enrichment (6-mer frequency, TF over GST control)"
same,binding signal,FEV,"1.22 fold enrichment (6-mer frequency, TF over GST control)"
same,binding signal,ETV5,"1.23 fold enrichment (6-mer frequency, TF over GST control)"
same,binding signal,HSF1,"1.38 fold enrichment (6-mer frequency, TF over GST control)"
same,binding signal,SPIC,"1.22 fold enrichment (6-mer frequency, TF over GST control)"
same,binding signal,ELF4,"1.19 fold enrichment (6-mer frequency, TF over GST control)"
same,binding signal,ELK4,"1.14 fold enrichment (6-mer frequency, TF over GST control)"
same,binding signal,ETV2,"1.13 fold enrichment (6-mer frequency, TF over GST control)"
same,binding signal,ELF3,"1.23 fold enrichment (6-mer frequency, TF over GST control)"
same,binding signal,CRX,"1.58 fold enrichment (6-mer frequency, TF over GST control)"
same,binding signal,ETV1,"1.17 fold enrichment (6-mer frequency, TF over GST control)"
